# Compound activity deposited in PubChem by National Center for Advancing Translational Sciences (NCATS).
# TSHR antag – human thyrotropin receptor antagonism; TSHR-expressing cells, TSH-stimulated cAMP HTRF, 2 h; active compounds read low; activity change, negative = inhibition, % at 11.5 µM; 330,000 tested, 0.2% active; AID 504810;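 active = activity change below a set negative limit, meaning inhibition stronger than a set level, cut at about -70% in these data; inconclusive = activity change between two set negative limits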; also: % is scaled to controls: 0 for no effect and ±100 for the full control effect
# Target sequence (P16473 whole entry, looked up): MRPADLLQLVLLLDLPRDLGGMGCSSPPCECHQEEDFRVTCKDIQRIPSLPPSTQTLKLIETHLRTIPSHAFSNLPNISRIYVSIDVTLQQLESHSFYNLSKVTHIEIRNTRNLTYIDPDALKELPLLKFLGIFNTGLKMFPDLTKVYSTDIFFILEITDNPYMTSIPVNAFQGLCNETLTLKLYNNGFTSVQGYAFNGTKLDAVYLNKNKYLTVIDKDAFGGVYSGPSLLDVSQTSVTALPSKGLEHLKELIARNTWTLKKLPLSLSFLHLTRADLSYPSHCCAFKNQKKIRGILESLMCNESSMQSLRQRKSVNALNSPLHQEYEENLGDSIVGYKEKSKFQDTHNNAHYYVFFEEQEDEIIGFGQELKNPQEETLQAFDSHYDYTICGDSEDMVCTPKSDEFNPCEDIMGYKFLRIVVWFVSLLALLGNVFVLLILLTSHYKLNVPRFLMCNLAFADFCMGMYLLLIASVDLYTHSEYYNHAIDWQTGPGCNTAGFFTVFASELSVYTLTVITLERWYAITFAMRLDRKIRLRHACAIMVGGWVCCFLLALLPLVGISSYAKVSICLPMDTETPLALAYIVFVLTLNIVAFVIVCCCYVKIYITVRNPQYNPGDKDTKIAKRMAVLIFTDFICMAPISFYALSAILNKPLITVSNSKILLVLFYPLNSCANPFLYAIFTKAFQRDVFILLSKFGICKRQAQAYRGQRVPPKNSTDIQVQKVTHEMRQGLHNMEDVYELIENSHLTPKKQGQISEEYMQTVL
#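 Inhibition of cAMP made by TSHR-expressing cells under TSH stimulation (4nM final, EC80; 2 h, 37 deg C) is quantified with a one-step lysis HTRF kit, anti-cAMP cryptate versus cAMP-d2.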
# gsp ag – agonists of gsp mutant (McCune-Albright syndrome) | Potency, µM (highest dose often 76.9 µM), without a hit: at the highest dose activation (cAMP increase), most hits filed as activators | gsp mutant cells, cAMP HTRF, 30 min | 340,000 tested, 0.13% active; active = well fitted activation curve with a large enough effect; inconclusive = small, poorly fitted or top-dose-only effect, or another doubt; inactive = no such curve, though single readings can be large or run the other way; cell line not stated here;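 also: phosphodiesterase inhibitor Ro 20-1724 added with compounds to block cAMP breakdown; potency is read from the fitted curve at half-maximal effect; nearly all actives have a fitted effect of over 60% in size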
#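 Cells in DMEM/10% FBS with G418 were pretreated with compounds in DMSO plus […] (300 uM stock) for 30 min at 37C. cAMP was measured by HTRF (cAMP-d2 plus anti-cAMP antibody-K) after 30 min at room temperature.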
# gsp antagonist – antagonizes gsp, the McCune-Albright syndrome mutation; gsp-mutant cells, cAMP HTRF, 30 min; Potency, µM (titrated, usually from 76.9 µM), without a hit: at the highest dose activity change, negative = inhibition, usual class: inhibitors; 340,000 tested, 0.4% active; AID 624288; calls by dose curve; cell line not stated here;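 also: intracellular cAMP measured with PDE inhibitor Ro 20-1724 present during compound exposure; potency is read from the fitted curve at half-maximal effect; % is scaled to controls: 0 for no effect and ±100 for the full control effect; nearly all actives have a fitted effect of over 65% in size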
#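 Cells in G418 medium, seeded 16-24 h, 37C; buffer exchange to DPBS + 1 mM CaCl2, 0.5 mM MgCl2, 0.05% BSA; cpds in DMSO + […] (300 uM stock), 30 min 37C; HTRF cAMP detection.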
# RXFP1 antagonist – antagonists of human relaxin receptor RXFP1; Q9HBX9; HEK293-RXFP1, relaxin-stimulated cAMP HTRF, 30 min; active compounds read low; activity change, negative = inhibition, % at 57.5 µM; 350,000 tested, 0.59% active; AID 1259400;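 active = activity change of -60% or lower, but not beyond a set lower limit; inconclusive = change between -60% and -40%, or beyond the set limit; inactive = change above -40%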; also: % is scaled to controls: 0 for no effect and ±100 for the full control effect
# RXFP1 agonist – agonists of human relaxin receptor RXFP1 | HEK293T-RXFP1 cAMP TR-FRET, 30 min; response scale: percent of porcine relaxin response, buffer zero | AID 2676 | Potency, µM (highest dose often 57.5 µM), for the others: top-dose activation, most hits filed as activators | 370,000 tested, 0.3% active | Q9HBX9; active = well fitted activation curve with a large enough effect; inconclusive = small, poorly fitted or top-dose-only effect; also: potency is read from the fitted curve at half-maximal effect; % is scaled to controls: 0 for no effect and ±100 for the full control effect; nearly all actives have a fitted effect of over 60% in size
#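 HEK293 cells stably expressing RXFP1, treated 30 min at 37C with compounds plus PDE4 inhibitor Ro 20174; cAMP measured by HTRF TR-FRET. Normalized to buffer and 29 nM porcine relaxin; EC50 by Hill fit.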
# The depositor's hits bear a star; ? = inconclusive; . = no result shown; [ ] = another dose, or the depositor's remark. Most compounds without a hit are left out; they make up all but 1% or so of the library.
SMILES,TSHR antag,gsp ag,gsp antagonist,RXFP1 antagonist,RXFP1 agonist
Cc1cc(=S)c2ccccc2[nH]1,-6.5,?,9.3%,14.9,?
COc1ccc(-c2cn3cccnc3n2)cc1NC(=O)Nc1ccc(Cl)cc1,.,.,.,-6.5,9.2%
Cc1ccc(N/C(N)=N/c2nc3c(c(=O)[nH]2)CCCC3)c(C)c1,4.0,0.3%,8.5%,8.8,1.1%
NS(=O)(=O)c1ccc(N2CCCCS2(=O)=O)cc1,.,.,.,25.4,.
CC(C)n1ncc2c(C(=O)NCC(=O)Nc3ccccc3Br)cc(C3CC3)nc21,25.1,27.2%,-16.3%,-88.0*,-2.7%
O=C1CCSC2(C(=O)N(Cc3ccc(F)cc3)c3ccccc32)N1c1ccccc1 (stereo not given),.,.,.,-62.3*,-2.3%
O=C(NCC1CCCN(C(=O)c2cccc(C(F)(F)F)c2)C1)c1ccc(F)cc1 (stereo not given),-131.9*,8.2%,-6.3%,30.3,1.3%
CCOC(=O)C(=CNc1cc(C)ccc1C)C(=O)OCC,-15.5,0.1%,35.5µM*,-9.4,0.6%
CCS(=O)(=O)n1nc(-c2ccco2)nc1NCc1ccc(C(C)C)cc1,.,.,.,-18.5,1.4%
COC(=O)c1cc(-c2ccc3c(c2)OCO3)nc2ccccc12,-12.7,-19.5%,?,-0.1,5.3%
Cc1ccc(S(=O)(=O)Nc2ccccc2C(N)=O)cc1,.,24.0%,8.5%,-5.0,-0.2%
COc1ccc(CCNC(=O)c2cc(S(=O)(=O)N3CCC4(CC3)OCCO4)ccc2F)cc1OC,-5.8,?,11.2µM*,-23.3,-1.6%
O=C(COc1ccccc1[N+](=O)[O-])Nc1ccc(N2CCN(C(=O)c3cccs3)CC2)cc1,-12.0,0.7%[15.4 µM],28.2µM*,-27.6,0.3%
O=C(NNc1c2ccccc2nc2ccccc12)c1ccc(O)cc1,-27.1,-30.3%,35.5µM*,-8.0,-0.1%
COc1ccc(CCOC(=O)c2ccc(N)c([N+](=O)[O-])c2)cc1,-14.3,4.3%,-22.2%,-66.4*,-2.3%
Cc1cc(-c2ccc(S(=O)(=O)NCc3ccc(F)cc3)cc2)on1,-16.7,-47.9%,0.794µM*,-0.5,2.2%
CCOc1ccccc1CN1C(=O)c2ccccc2C1C(=O)NC1CCCCCC1 (stereo not given),.,.,.,2.5,-1.2%
Cc1ccc2c(c1)N(C(=O)CCC(=O)NCc1cccs1)CCO2,.,.,.,-11.0,-1.0%
COC(=O)c1c(-c2cccs2)csc1NC(=O)c1ccc(C(C)(C)C)cc1,.,.,.,3.8,1.1%
COc1ccc(Nc2nc(N3CCCCC3)c3ccccc3n2)cc1,-8.7,-5.6%,-32.5%,-65.6*,2.7%
Cc1ccc(C)c(OCCC(=O)OCC(=O)NCc2ccccc2)c1,-4.0,12.2%[15.4 µM],4.1%,-0.3,-0.7%
COc1cc(NC(=O)C2CCN(S(=O)(=O)c3c(C)noc3/C=C/c3cccs3)CC2)cc(OC)c1,.,.,.,13.6,4.1%
COc1ccc(OC)c(NC(=O)CC(=O)Nc2ccc3nc4n(c(=O)c3c2)CCCCC4)c1,.,.,.,.,5.3%
CCCCCC(O)(c1ccc(OC)cc1)C(CN1CCOCC1)c1ccccc1 (stereo not given),-5.4,-7.2%,-20.1%,-60.7*,4.1%
CCOC(=O)C1=C(COC(=O)/C=C/c2ccc(SC)cc2)NC(=O)NC1C (stereo not given),-2.7,1.4%[15.4 µM],0.1%,-75.9*,0.0%
SMILES,TSHR antag,gsp ag,gsp antagonist,RXFP1 antagonist,RXFP1 agonist
CCCCCC/C(C)=C1/SC(=S)NC1=O,-84.6*,-19.5%,-5.1%,-4.1,1.0%
CCc1ccc2oc(-c3ccc(OC)cc3)cc(=Nc3cccc(C(=O)O)c3)c2c1,-18.6,15.7%[15.4 µM],.,-32.7,1.2%
CN(C)c1nc(-c2cn(CCC#N)c3ccccc23)cs1,-0.5,-11.1%[15.4 µM],?,-81.9*,0.5%
CCc1ccc(CNC(=O)CCCn2nc(C)n3ccnc3c2=O)cc1,12.7,15.8µM*,6.5%,-6.2,?
O=C(CSc1nc2c(oc3ccccc32)c(=O)n1Cc1ccco1)Nc1ccccc1Cl,.,.,.,.,18.4%
Cc1cccc(C(=O)N2CCc3cc(CNC(=O)CCc4ccccc4)ccc32)c1,.,.,.,-13.4,1.4%
O=C(O)c1cc(-c2ccc3c(c2)OCO3)nc2ccc(Br)cc12,-11.0,10µM*,25.9%,25.0,15.8µM*
CCCn1c2ccccc2c2cnn(CC(=O)N3CCN(c4ccccc4)CC3)c(=O)c21,.,.,.,4.6,-0.8%
CCOC(=O)c1noc2ncnc(Nc3cccc(OC)c3)c12,.,.,.,.,-0.8%
COc1cc(/C=C2/C(=O)c3cccc([N+](=O)[O-])c3C2=O)c(Br)cc1O,4.0,20.4%,35.5µM*,-8.4,6.2%
CCOC(=O)c1[nH]c2ccc(OC)cc2c1NC(=O)c1ccc2c(c1)OCO2,7.2,14.7%,-11.4%,-8.3,2.7%
O=c1oc2ccccc2c(Nc2ccc(Cl)cc2)c1[N+](=O)[O-],-8.3,-6.1%,28.2µM*,-1.2,-3.7%
CCc1nn2c(=O)cc(COC(=O)c3cccc(NC(=O)CCc4ccccc4)c3)nc2s1,.,.,.,8.6,14.5%
CC1=NN(c2ccccc2)C(=O)/C1=C/c1cccc(C)c1,1.2,-6.1%[15.4 µM],-15.2%,-27.5,-0.3%
CCCCC(O)(c1ccc(OC)cc1)C(CN1CCOCC1)c1ccccc1 (stereo not given),1.9,?,-5.2%,-7.5,-1.6%
CCOc1ccc(-c2nnc(N3CCCCC3)c3ccccc23)cc1,-3.4,-28.6%,50.1µM*,-31.9,-0.8%
CCOC(=O)c1ccc(NC(=O)c2csc3c2CCCC3)cc1,.,.,.,-92.9*,-2.0%
Cc1cc(C)nc(SCc2cc(=O)c(OC(=O)c3ccc(S(=O)(=O)N(C)C)cc3)co2)n1,32.8,-5.6%,-20.3%,.,0.8%
C=C1CC(Cn2cc(Br)c(=O)[nH]c2=O)(c2ccc(-c3ccccc3)cc2)OC1=O (stereo not given),.,13.4%,6.8%,-89.7*,.
COc1ccc(N2CCN(C(CNS(=O)(=O)c3ccc(OC)c(C)c3)c3ccco3)CC2)cc1 (stereo not given),.,.,.,-14.0,2.1%
Cc1ccc(-c2cn(-c3cccc(Cl)c3)c(S(=O)(=O)CC(=O)Nc3ccccc3F)n2)cc1,.,.,.,-63.8*,3.9%
COc1ccccc1CNC(=O)c1cnc2sc(N3CCCCC3)nn2c1=O,.,.,.,-15.7,6.5%
CC(C(=O)NCc1ccccc1)n1cc([N+](=O)[O-])cn1 (stereo not given),9.3,1.58µM*,5.2%,3.8,-2.5%
Cc1cccc(Nc2nnc(SCC(O)=C(C#N)c3nc4ccccc4[nH]3)s2)c1,.,17.0%,-12.9%,-81.1*,.
